# Test results taken from PubChem BioAssay (EPA / NIEHS).
# Values joined by “and” are separate entries in the source; they are usually repeats but may differ in a detail not shown here. Identical values can stand only once. Inconclusive results are not listed. Where a structure was tested more than once in an assay, its records may differ in their call. Active and inactive are the calls of the source. The calls were made as follows, unless noted: active = hit-call score of the fitted dose curve at least 0.9, where 1 is the maximum; inconclusive = response in the unintended direction; inactive = score below 0.9.
# Legend:
# [1] = biological target: human Constitutive Androstane Receptor (CAR), NR1I3 (gene 9970) (UniProt Q14994); test: NVS_NR_hCAR_Antagonist: NovaScreen (NVS) Nuclear Receptor Binding Assay for human Constitutive Androstane Receptor Antagonism (CAR) (AID 2283344)
# Sequence of human Constitutive Androstane Receptor (CAR), NR1I3 (gene 9970) (Q14994 whole entry, looked up): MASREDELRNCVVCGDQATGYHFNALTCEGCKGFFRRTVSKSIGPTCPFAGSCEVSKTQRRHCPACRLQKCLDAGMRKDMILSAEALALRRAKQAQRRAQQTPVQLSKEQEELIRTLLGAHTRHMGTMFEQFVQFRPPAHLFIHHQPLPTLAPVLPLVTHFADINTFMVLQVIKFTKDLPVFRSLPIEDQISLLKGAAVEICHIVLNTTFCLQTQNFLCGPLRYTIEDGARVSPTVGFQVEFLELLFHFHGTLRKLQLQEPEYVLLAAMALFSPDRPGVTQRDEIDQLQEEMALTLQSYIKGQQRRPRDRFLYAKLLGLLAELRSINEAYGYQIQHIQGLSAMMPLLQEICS
# Procedure, shortened: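 Single 25 uM duplicate primary screen, with concentration-series follow-up on actives. Cell-free binding format run in antagonist mode, TR-FRET signal taken 1 h post-dose; activity is signal loss relative to DMSO.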
# [2] = biological target: Voltage-gated inwardly rectifying potassium channel KCNH2 (Homo sapiens) (UniProt Q12809); test: NVS_IC_hKhERGCh: NovaScreen (NVS) Ion Channel Assay for human Potassium Channel ERG (KhERGCh) (AID 2283333)
# Sequence of Voltage-gated inwardly rectifying potassium channel KCNH2 (Homo sapiens) (Q12809 whole entry, looked up): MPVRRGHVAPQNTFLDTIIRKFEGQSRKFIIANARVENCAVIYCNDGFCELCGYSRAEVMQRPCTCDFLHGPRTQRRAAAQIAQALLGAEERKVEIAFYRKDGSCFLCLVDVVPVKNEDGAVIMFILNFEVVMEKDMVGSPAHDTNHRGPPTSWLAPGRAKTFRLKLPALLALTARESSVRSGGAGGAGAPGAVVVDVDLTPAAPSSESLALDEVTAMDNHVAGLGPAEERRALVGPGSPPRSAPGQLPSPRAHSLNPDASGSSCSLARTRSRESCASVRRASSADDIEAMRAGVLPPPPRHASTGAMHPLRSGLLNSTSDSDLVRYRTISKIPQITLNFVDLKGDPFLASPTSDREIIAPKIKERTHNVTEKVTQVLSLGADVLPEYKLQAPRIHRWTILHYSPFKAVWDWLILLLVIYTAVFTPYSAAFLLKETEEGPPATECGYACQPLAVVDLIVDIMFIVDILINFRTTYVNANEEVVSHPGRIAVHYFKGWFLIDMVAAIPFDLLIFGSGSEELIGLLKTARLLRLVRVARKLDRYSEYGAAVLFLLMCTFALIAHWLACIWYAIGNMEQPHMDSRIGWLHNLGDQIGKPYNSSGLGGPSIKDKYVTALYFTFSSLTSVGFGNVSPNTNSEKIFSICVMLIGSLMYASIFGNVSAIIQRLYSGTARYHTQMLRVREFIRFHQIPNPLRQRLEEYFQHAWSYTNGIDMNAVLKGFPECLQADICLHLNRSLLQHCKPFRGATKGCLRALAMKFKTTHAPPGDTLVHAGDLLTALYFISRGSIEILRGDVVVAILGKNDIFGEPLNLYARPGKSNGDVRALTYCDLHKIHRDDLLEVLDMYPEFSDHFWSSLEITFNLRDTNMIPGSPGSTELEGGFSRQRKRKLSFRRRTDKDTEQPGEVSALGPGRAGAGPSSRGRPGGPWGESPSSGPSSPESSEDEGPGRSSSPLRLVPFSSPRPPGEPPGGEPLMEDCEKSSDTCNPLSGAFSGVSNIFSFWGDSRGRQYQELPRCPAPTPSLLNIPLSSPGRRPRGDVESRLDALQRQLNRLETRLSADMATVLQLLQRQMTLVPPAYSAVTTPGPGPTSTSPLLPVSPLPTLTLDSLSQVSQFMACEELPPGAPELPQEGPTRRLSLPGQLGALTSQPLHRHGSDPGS
# Procedure, shortened: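 Membranes from CHO cells expressing human ERG; displacement of radioligand measured by filtration and scintillation after 0.75 h. Single-concentration duplicate screen at 25 uM, then concentration-response for actives; DMSO baseline.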
# [3] = biological target: rat Peripheral-type Benzodiazepine Receptor (PBR), Tspo (gene 24230) (UniProt P16257); test: NVS_MP_rPBR: NovaScreen (NVS) Membrane Protein Assay for rat Peripheral-type Benzodiazepine Receptor (PBR) (AID 2283335)
# Sequence of rat Peripheral-type Benzodiazepine Receptor (PBR), Tspo (gene 24230) (P16257 whole entry, looked up): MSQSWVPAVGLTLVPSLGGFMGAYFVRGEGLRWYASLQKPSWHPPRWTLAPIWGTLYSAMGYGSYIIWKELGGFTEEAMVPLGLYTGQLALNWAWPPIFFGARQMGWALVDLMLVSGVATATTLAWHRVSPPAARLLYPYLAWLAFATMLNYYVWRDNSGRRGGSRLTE
# Procedure, shortened: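 Competitive displacement of specific radioligand from rat kidney membrane PBR, read by filtration and scintillation after 1 h. Compounds first tested at 25 uM in duplicate, then in concentration series; signal loss relative to DMSO.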
# [4] = biological target: rat Thyrotropin Releasing Hormone Receptor (TRH), Trhr (gene 25570) (UniProt Q01717); test: NVS_GPCR_rTRH: NovaScreen (NVS) G Protein-Coupled Receptor Assay for rat Thyrotropin Releasing Hormone Receptor (TRH) (AID 2283329);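 also: hit means lower bound tracer signal versus DMSO baseline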
# Sequence of rat Thyrotropin Releasing Hormone Receptor (TRH), Trhr (gene 25570) (Q01717 whole entry, looked up): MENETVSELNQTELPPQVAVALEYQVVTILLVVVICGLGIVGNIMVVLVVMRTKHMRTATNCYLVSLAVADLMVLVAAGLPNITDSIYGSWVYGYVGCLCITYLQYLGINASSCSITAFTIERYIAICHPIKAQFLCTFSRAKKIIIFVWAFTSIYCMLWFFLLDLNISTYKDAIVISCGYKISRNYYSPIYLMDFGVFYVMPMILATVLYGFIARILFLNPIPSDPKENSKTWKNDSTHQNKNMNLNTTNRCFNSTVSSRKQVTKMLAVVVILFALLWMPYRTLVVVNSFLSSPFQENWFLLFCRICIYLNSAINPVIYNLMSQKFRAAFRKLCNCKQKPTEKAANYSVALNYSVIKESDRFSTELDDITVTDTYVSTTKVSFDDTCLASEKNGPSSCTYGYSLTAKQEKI
# Procedure, shortened: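 Test compounds are screened at 25 uM in duplicate against radioligand binding in rat forebrain membranes, with active pairs followed up over a concentration range. Detection uses filter-based radiodetection after a 4 h exposure.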
# [5] = biological target: rat Glutamate, NMDA Agonist Site (GluNMDA), Grin1 (gene 24408) (UniProt P35439); test: NVS_LGIC_rGluNMDA_Agonist: NovaScreen (NVS) Ligand-Gated Ion Channel Assay for rat Glutamate, NMDA Agonist Site (GluNMDA) (AID 2283327)
# Procedure, shortened: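 Radioligand displacement at the agonist site on rat forebrain membrane preparations, read by filter scintillation after 1 h. Chemicals were first run at 25 uM in duplicate; those passing threshold were titrated to a 50 uM maximum.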
# [6] = biological target: human Androgen Receptor (AR), AR (gene 367) (UniProt P10275); test: NVS_NR_hAR: NovaScreen (NVS) Nuclear Receptor Binding Assay for human Androgen Receptor (AR) (AID 2283332)
# Sequence of human Androgen Receptor (AR), AR (gene 367) (P10275 whole entry, looked up): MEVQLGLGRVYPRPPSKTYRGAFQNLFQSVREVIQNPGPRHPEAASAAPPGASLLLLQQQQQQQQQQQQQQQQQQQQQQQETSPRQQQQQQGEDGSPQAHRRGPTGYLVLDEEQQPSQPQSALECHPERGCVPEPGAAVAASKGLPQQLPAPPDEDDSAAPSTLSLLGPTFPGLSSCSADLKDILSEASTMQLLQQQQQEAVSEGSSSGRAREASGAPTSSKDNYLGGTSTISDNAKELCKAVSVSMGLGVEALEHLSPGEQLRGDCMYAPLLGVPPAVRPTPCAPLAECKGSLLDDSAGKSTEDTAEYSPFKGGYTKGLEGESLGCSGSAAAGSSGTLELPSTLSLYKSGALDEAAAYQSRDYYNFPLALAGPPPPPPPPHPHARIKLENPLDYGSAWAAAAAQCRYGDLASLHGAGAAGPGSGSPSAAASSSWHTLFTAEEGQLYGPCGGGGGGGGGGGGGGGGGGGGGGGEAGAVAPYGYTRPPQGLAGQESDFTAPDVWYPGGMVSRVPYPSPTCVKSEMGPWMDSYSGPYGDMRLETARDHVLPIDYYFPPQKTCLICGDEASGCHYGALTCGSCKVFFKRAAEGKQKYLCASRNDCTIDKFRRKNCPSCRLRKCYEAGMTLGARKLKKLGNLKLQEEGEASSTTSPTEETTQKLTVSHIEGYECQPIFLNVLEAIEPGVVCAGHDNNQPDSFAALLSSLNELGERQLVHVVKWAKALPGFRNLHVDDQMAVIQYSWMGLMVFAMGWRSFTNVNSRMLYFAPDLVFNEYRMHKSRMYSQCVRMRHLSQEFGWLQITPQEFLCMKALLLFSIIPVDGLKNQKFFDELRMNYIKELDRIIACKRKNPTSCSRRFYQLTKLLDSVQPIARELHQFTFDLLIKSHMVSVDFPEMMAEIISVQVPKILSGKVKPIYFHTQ
# Procedure, shortened: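 Radioligand competitive binding, scintillation read-out, in cell-free extract from LnCAP, measured 20 h after dosing. Screened first in duplicate at 25 uM, then concentration series for actives; activity fitted against DMSO.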
# [7] = biological target: rat Glutamate, MK-801 Agonist Site (GluNMDA_MK801), Grin1 (gene 24408) (UniProt P35439); test: NVS_LGIC_rGluNMDA_MK801_Agonist: NovaScreen (NVS) Ligand-Gated Ion Channel Assay for rat Glutamate, MK-801 Agonist Site (GluNMDA_MK801) (AID 2283340)
# Procedure, shortened: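 Rat forebrain membrane preparation; MK-801-site radioligand binding read by filtration and scintillation after 1.5 h. Single-point 25 uM duplicate screen, followed by singleton concentration series to 50 uM max; DMSO baseline.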
# NCBI gene 100848466 = test: NVS_NR_bPR: NovaScreen (NVS) Nuclear Receptor Binding Assay for bovine Progextron Receptor (PR) (AID 2283343);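 also: actives lower bound radioligand signal below DMSO meaning displacement of the label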
# Procedure, shortened: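 Competitive radioligand binding with membranes from bovine uterus, scintillation read-out at 18 h post-dose. Compounds first tested in duplicate at 25 uM, then actives in concentration series; loss-of-signal relative to DMSO.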
# [8] = biological target: rat Glutamate, AMPA Site (AMPA), Gria1 (gene 50592) (UniProt P19490); test: NVS_LGIC_rAMPA: NovaScreen (NVS) Ligand-Gated Ion Channel Assay for rat Glutamate, AMPA Site (AMPA) (AID 2283324)
# Procedure, shortened: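 Screening at 25 uM in duplicate preceded concentration series reaching 50 uM for qualifying compounds. Radioligand displacement on rat forebrain membranes, 1 h, filter-based scintillation readout; reduced binding relative to DMSO.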
# [9] = biological target: Sodium channel protein type 1 subunit alpha (Rattus norvegicus) (UniProt P04774); test: NVS_IC_rNaCh_site2: NovaScreen (NVS) Ion Channel Assay for rat Sodium Channel, Site 2 (NaCh) (AID 2283322);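 also: hit means loss of radioligand binding signal relative to DMSO so AC50 marks displacement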
# Procedure, shortened: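 Initial duplicate single-point testing at 25 uM, followed by concentration-response runs for actives. Binding of radioligand to rat forebrain membranes quantified after 1 h via filter-based radiodetection.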
# [10] = NVS_IC_rCaBTZCHL: NovaScreen (NVS) Ion Channel Assay for Calcium Channel, Type L, Benzothiazepine Site (CaBTZCHL) (AID 2283337)
# Procedure, shortened: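 Test chemicals were added to rat cortical membranes and incubated 1.5 h with a tritiated or iodinated radioligand for the benzothiazepine site. Bound ligand was separated by filtration and counted. Actives from the 25 uM duplicate screen were retested in concentration series.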
# [11] = system: guinea pig Histamine Receptor (H2), gene 100729734; test: NVS_GPCR_gH2: NovaScreen (NVS) G Protein-Coupled Receptor Assay for guinea pig Histamine Receptor (H2) (AID 2283342)
# Procedure, shortened: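 Guinea pig striatal membrane preparation with specific radioligand; bound counts measured by filtration and scintillation 1 h post-dosing, DMSO as baseline. Chemicals passing a 25 uM duplicate screen were titrated to a 50 uM maximum.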
# [12] = biological target: Glutamate receptor ionotropic, kainate 1 (Rattus norvegicus) (UniProt P22756); test: NVS_IC_rKAR: NovaScreen (NVS) Ion Channel Assay for rat Kainic Acid Receptors (KAR) (AID 2283334; active = hit-call score of the fitted dose curve at least 0.9, where 1 is the maximum; inactive = score below 0.9)
# Sequence of Glutamate receptor ionotropic, kainate 1 (Rattus norvegicus) (P22756 whole entry, looked up): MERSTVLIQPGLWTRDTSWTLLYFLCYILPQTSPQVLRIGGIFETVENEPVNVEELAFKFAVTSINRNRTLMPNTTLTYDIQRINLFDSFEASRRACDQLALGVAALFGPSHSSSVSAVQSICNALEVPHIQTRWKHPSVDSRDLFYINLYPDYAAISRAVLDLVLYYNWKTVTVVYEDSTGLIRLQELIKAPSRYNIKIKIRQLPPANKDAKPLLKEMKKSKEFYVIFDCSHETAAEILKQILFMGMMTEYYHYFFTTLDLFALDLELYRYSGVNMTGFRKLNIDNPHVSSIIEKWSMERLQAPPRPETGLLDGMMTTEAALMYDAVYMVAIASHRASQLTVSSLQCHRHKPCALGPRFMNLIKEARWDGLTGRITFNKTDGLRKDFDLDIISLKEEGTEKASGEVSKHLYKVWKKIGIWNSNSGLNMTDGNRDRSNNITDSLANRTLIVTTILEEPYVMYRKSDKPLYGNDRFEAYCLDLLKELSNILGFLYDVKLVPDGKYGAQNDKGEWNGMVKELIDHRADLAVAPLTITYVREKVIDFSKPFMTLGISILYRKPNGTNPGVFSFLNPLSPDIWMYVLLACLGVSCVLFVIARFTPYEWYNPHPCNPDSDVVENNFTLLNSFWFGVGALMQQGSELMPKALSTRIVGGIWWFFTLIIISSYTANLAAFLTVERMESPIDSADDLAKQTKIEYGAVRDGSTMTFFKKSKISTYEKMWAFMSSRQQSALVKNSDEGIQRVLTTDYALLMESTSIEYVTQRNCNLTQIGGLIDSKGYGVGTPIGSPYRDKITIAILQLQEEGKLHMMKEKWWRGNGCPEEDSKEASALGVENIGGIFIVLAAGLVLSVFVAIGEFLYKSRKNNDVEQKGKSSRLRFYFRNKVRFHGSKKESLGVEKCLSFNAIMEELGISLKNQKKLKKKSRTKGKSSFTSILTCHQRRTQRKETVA
# Procedure, shortened: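 Rat forebrain membrane preparation incubated 1 h with radioligand and test chemical; bound signal read by filtration and scintillation. Single-concentration screen at 25 uM, then concentration series to 50 uM maximum.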
# [13] = biological target: rat Gamma-Aminobutyric Acid Type A Receptor, Non-Selective (GABAR-NonSelective), Gabra1 (gene 29705) (UniProt P62813); test: NVS_LGIC_rGABAR_NonSelective: NovaScreen (NVS) Ligand-Gated Ion Channel Assay for rat Gamma-Aminobutyric Acid Type A Receptor, Non-Selective (GABAR-NonSelective) (AID 2283326)
# Procedure, shortened: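 Compounds were first screened in duplicate at 25 uM, with actives run as singleton concentration series (max 50 uM). Binding of a radioligand to rat whole-brain GABA-A preparation was measured by filtration and scintillation counting after 1 h, DMSO baseline.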
# [14] = NVS_IC_rCaDHPRCh_L: NovaScreen (NVS) Ion Channel Assay for rat Calcium Channel, Type L, Dihydropyridine Site (CaDHPRCh_L) (AID 2283320)
# Procedure, shortened: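 Rat cortex membrane preparation; dihydropyridine-site radioligand displacement read 1 h post-dose by filtration and scintillation. Primary single-point screen 25 uM in duplicate, then concentration series to 50 uM maximum; DMSO as negative control.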
# [15] = biological target: Small conductance calcium-activated potassium channel protein 1 (Rattus norvegicus) (UniProt P70606); test: NVS_IC_rKCaCh: NovaScreen (NVS) Ion Channel Assay for rat Potassium Channel, Ca2+ Act., VI (KCaCh) (AID 2283336)
# Sequence of Small conductance calcium-activated potassium channel protein 1 (Rattus norvegicus) (P70606 whole entry, looked up): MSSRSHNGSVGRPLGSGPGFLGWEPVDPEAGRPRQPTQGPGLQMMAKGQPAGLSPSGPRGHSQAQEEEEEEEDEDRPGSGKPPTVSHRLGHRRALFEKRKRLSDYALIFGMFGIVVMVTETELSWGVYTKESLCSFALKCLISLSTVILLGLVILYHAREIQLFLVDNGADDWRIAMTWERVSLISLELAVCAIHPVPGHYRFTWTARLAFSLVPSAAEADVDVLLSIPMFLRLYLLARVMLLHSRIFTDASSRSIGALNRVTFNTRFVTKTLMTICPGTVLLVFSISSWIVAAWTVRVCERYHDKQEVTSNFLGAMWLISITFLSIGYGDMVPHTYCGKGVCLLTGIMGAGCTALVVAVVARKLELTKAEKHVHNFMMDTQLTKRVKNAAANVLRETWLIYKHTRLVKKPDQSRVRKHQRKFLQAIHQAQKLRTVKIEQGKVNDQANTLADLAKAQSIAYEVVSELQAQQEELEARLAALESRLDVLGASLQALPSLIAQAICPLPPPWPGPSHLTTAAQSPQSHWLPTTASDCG
# Procedure, shortened: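 Filter-based scintillation counting of radioligand bound to rat forebrain membrane preparations, measured 1 h after compound addition. Primary screen used 25 uM in duplicate, with concentration-response follow-up; signal decrease relative to DMSO marks activity.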
# [16] = biological target: bovine Gamma-Aminobutyric Acid Type A Receptor Agonist (GABAR Agonist), GABRA1 (gene 780973) (UniProt P08219); test: NVS_LGIC_bGABAR_Agonist: NovaScreen (NVS) Ligand-Gated Ion Channel Assay for bovine Gamma-Aminobutyric Acid Type A Receptor Agonist (GABAR Agonist) (AID 2283338)
# Sequence of bovine Gamma-Aminobutyric Acid Type A Receptor Agonist (GABAR Agonist), GABRA1 (gene 780973) (P08219 whole entry, looked up): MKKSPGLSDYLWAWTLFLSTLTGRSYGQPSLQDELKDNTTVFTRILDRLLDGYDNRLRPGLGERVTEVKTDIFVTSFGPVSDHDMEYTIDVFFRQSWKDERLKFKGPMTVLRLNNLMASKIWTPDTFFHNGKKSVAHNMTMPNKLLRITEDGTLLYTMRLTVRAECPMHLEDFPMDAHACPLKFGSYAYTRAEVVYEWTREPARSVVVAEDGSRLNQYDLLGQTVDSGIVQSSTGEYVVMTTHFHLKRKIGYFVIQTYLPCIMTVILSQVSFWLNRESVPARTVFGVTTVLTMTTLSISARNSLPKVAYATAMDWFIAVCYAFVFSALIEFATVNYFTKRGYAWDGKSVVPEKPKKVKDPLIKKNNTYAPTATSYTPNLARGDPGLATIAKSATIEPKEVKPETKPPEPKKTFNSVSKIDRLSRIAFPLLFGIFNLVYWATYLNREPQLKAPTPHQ
# Procedure, shortened: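 Radioligand binding to bovine cerebellar membranes in agonist format, read by filter-based scintillation counting after 1 h. Primary screen in duplicate at 25 uM, with actives followed in concentration series. Gain of signal versus DMSO.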
# [17] = biological target: bovine Gamma-Aminobutyric Acid Type A Receptor BDZ, alpha 5 site (GABARa5), GABRA5 (gene 523515) (UniProt Q08E50); test: NVS_LGIC_bGABARa5: NovaScreen (NVS) Ligand-Gated Ion Channel Assay for bovine Gamma-Aminobutyric Acid Type A Receptor BDZ, alpha 5 site (GABARa5) (AID 2283323)
# Procedure, shortened: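 Tested first in duplicate at a single 25 uM, with hits re-run in concentration series to a 50 uM maximum. Bovine hippocampal membranes; specific radioligand displacement measured by filter scintillation counting 1 hr post-dose.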
structure (smiles),measurement,setting,value
O=C(O)c1ccccc1C(c1ccc(O)cc1)c1ccc(O)cc1,AC50,[1],0.427 µM (active)
COc1ccc([N+](=O)[O-])cc1N,outcome,[2],inactive
O=c1c(-c2ccc(O)cc2)coc2cc(O)ccc12,AC50,[3],14 µM (active)
Cc1ccc(S(=O)(=O)O)c(C)c1,outcome,[4],inactive
CCCCCCCCCCCCc1ccccc1S(=O)(=O)O,AC50,[5],20.1 µM (active)
same,AC50,[6],8.85 µM (active)
same,AC50,[3],6.37 µM (active)
same,outcome,[7],inactive
same,AC50,NCBI gene 100848466,17.1 µM (active)
same,AC50,[1],10.9 µM (active)
CN1CCN(c2ccccc2/C=C2\SCCN(c3ccc(Cl)c(Cl)c3)C2=O)CC1,outcome,[8],inactive
CCC(=C(c1ccc(O)cc1)c1ccc(OCCN(C)C)cc1)c1ccccc1,AC50,[9],4.03 µM (active)
same,AC50,[6],8.62 nM (active) and 653 nM (active)
same,AC50,[3],4.37 µM (active) and 3.09 µM (active)
same,outcome,[3],inactive
same,AC50,[10],589 nM (active)
same,AC50,[11],1.33 µM (active)
same,AC50,[1],18.2 µM (active)
NC(=O)N1C(=O)C(C(=O)c2cc(Cl)cs2)c2cc(F)c(Cl)cc21 (stereo not given),outcome,[12],inactive
same,AC50,[3],25 µM (active)
CCN(CC)CCNc1ccc(CNC=O)c2sc3ccc(OC)cc3c(=O)c12,AC50,[9],12.7 µM (active)
same,outcome,[13],inactive
same,AC50,[3],6.96 µM (active)
same,AC50,[10],19200 nM (active)
same,AC50,[11],11.3 µM (active)
CC(=O)NC1(c2cccc(F)c2)CCN(CC[C@@]2(c3ccc(Cl)c(Cl)c3)CN(c3ccccc3)C(=O)CO2)CC1,AC50,[14],2.24 µM (active)
same,AC50,[9],0.449 µM (active)
same,AC50,[2],14 µM (active)
same,outcome,[15],inactive
same,AC50,[10],835 nM (active)
same,AC50,[11],8.91 µM (active)
O=C(O)Cc1cc(I)c(Oc2cc(I)c(O)c(I)c2)c(I)c1,outcome,[9],inactive
ClC1=C(Cl)C(Cl)(Cl)C(Cl)=C1Cl,outcome,[14],inactive
same,outcome,[4],inactive
same,outcome,[7],inactive
CN(C)C=O,outcome,[15],inactive
CC1=C(/C=C/C(C)=C/C=C/C(C)=C/C(=O)O)C(C)(C)CCC1,outcome,[3],inactive
Cc1cc(CCN2CCN(c3nsc4ccccc34)CC2)cc2c1NC(=O)CC2(C)C,outcome,[8],inactive
OCCC(F)(F)C(F)(F)C(F)(F)C(F)(F)C(F)(F)C(F)(F)C(F)(F)C(F)(F)F,outcome,[12],inactive
same,outcome,[16],inactive
O=C(OCCOCCOC(=O)c1ccccc1)c1ccccc1,outcome,[17],inactive
same,outcome,[3],inactive
same,outcome,[16],inactive
same,outcome,[1],inactive
OC1CCCCC1,outcome,[9],inactive
